# Assay outcomes: PubChem BioAssay, National Center for Advancing Translational Sciences (NCATS)
# ELG1 DNA repair = inhibitors of ELG1-dependent DNA repair in HEK293T cells. Potency, µM (highest dose often 46.1 µM), without a hit: at the top dose activity change, negative = inhibition, most hits filed as inhibitors. HEK293T ELG1-luciferase reporter, luminescence, 16 h; DNA damage induced by 5-fluorouridine. AID 504467. hit rate 2.3% among 330,000; further: on the % scale 0 is the no-effect control and ±100 the full control effect; nearly all actives have a fitted effect of over 55% in size
#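 Quantitative HTS, concentration-response format. 2,000 cells/well co-treated with 5-fluorouridine and compound, 16 hr in 5% CO2 at 37 °C; ONE-Glo luminescence read after 30 min.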
# SW480 rerep = induces DNA re-replication in SW480 colon adenocarcinoma cells; SW480 DNA re-replication, Hoechst DNA content imaging, 48 h; Potency, µM (series often up to 46.1 µM), for the others: top-dose re-replication activation, hits mostly activators; hit rate 1.8% among 340,000; further: % of control where 0% means no effect; nearly all actives have a fitted effect of over 55% in size
#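 Hoechst fluorescence of nuclei (405 nm excitation, 500-530 nm emission) measured by plate-scanning imager after 48 hr compound exposure at 37 C; re-replication scored as increased number of nuclei with elevated intensity.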
# Gal4-VP16 FLuc = inhibits Gal4-VP16 luciferase reporter, ROR gamma counter-screen. Drosophila S2 Gal4-VP16 UAS-luciferase, luminescence, 20 h. Potency, µM (doses to about 53.6 µM), for the others: top-dose activity, negative = inhibition, usual class: inhibitors. hit rate 3.5% among 310,000;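 further: Gal4-VP16 expression switched on by copper sulfate through the metallothionein promoter; on the % scale 0 is the no-effect control and ±100 the full control effect; nearly all actives have a fitted effect of over 50% in size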
# RORgamma inh = inhibitors of mouse ROR gamma transcriptional activity; P51450; Drosophila S2 Gal4-RORgamma UAS-luciferase reporter, 20 h; Potency, µM (doses to about 53.6 µM), for inactives: at the top dose activity change, negative = inhibition, hits mostly inhibitors; hit rate 5.4% among 310,000; further: on the % scale 0 is the no-effect control and ±100 the full control effect; nearly all actives have a fitted effect of over 60% in size
# Target sequence (P51450 whole entry, looked up, the tested form may be a part): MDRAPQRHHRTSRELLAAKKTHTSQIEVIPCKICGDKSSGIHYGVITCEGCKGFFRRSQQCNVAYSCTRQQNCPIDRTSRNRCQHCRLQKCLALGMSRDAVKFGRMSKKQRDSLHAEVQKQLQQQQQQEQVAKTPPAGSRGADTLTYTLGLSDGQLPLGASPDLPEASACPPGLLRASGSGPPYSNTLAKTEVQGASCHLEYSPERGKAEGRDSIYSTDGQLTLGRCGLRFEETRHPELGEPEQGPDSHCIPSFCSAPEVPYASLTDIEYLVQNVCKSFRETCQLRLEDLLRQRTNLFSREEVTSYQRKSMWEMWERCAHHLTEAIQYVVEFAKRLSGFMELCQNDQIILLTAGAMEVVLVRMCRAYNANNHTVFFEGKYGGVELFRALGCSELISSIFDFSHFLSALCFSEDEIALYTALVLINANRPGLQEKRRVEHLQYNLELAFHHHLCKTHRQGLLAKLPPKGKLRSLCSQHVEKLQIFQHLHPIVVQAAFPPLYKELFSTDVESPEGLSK
#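 ROR gamma transcriptional activity was tracked as Gal4-UAS luciferase output in stably transfected Drosophila Schneider cells, with compound added 1 hr before 700 uM copper sulfate induction and a 20 hr ambient-temperature incubation.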
# MCF10A rerep = induces DNA re-replication in MCF 10a normal breast cells; MCF 10A DNA re-replication, Hoechst nuclear intensity, 48 h; Potency, µM (top dose mostly 46.1 µM), inactives show at the highest dose activity, positive = re-replication, actives largely listed as activators; hit rate 2.9% among 350,000; AID 624296; further: % of control where 0% means no effect; nearly all actives have a fitted effect of over 50% in size
# Starred values were filed as active, the others as inactive; ? = inconclusive; / = no result given; [ ] = another dose, or the depositor's remark. Compounds with a hit are over-represented: about 10% of the library has one in this group of screens. The call rests on the fitted dose curve; in most records, active means well fitted curve in the direction sought with a large enough effect; inconclusive means small, poorly fitted or top-dose-only effect, or another doubt; inactive means no such curve, though single readings can be large; an effect the other way counts as inactive or inconclusive. Potency means the concentration at half of the fitted maximal effect.
SMILES,ELG1 DNA repair,SW480 rerep,Gal4-VP16 FLuc,RORgamma inh,MCF10A rerep
NC(=O)CCC1NC(=O)C(Cc2ccccc2)NC(=O)C(Cc2ccc(O)cc2)NC(=O)CCSSCC(C(=O)N2CCCC2C(=O)NC(CCCN=C(N)N)C(=O)NCC(N)=O)NC(=O)C(CC(N)=O)NC1=O (stereo unspecified),/,?,0%,5%,4%
COc1ccc(N2CCN(C(=S)NCc3ccccc3)CC2)cc1,-14%,-4%,19%,-8%,-5%
Cc1cc(O)c(CN2CCN(S(=O)(=O)c3cccs3)CC2)cc1C(C)C,11µM*,2%,/,/,10%
COCCCNC(=S)NNC(=O)C1CC1c1ccc(C(C)(C)C)cc1 (stereo unspecified),?,0%,-13%,4.5µM*,-1%
O=C(c1cn(-c2ccccc2)nc1-c1cccs1)N1CCN(c2ccccc2)CC1,6%,2.9µM*,10%,?,6.5µM*
C/C(=N\Nc1ccc(S(N)(=O)=O)cc1[N+](=O)[O-])c1ccc2c(c1)OCO2,?,?,11µM*,?,-7%
Cc1ccc(N/C=C/C(=O)c2cccs2)cc1C,?,20%,?,13µM*,?
CSc1nc(N)nc(SCCS(=O)(=O)c2ccc(Cl)cc2)c1C#N,-3%,?,-11%,?,13µM*
Cc1ccccc1-n1c(C)nc2ccccc21,9%,-3%,7%[0.365 µM],11µM*,21%
COc1ccc2nc(/N=C\N(C)C)sc2c1,?,6%,-6%,-4%,2%
Cc1ccc(NC(=S)C2=C(O)c3ccccc3N(C)S2(=O)=O)cc1,-1%,-4%,18µM*,?,9%
CS(=O)(=O)Nc1cccc(C2=NN(C(=O)c3ccco3)C(c3ccco3)C2)c1 (stereo unspecified),?,?,4%,30%,?
CCCCSc1cc(C)nc(N)n1,?,2%,23%,23%,0%
N#Cc1ccc(C(=O)OCC(=O)N2CCCC2)cc1,10%,-8%,-1%,-4%,-2%
C/C(=N\NC(=S)Nc1cccc(C)c1)c1ccco1,?,-7%,-27%,?,0%
Cc1ccc(C(=O)CC(Nc2ccc(F)cc2)c2ccccc2)cc1 (stereo unspecified),?,3%,20%,?,7%
C[C@H](NS(=O)(=O)c1ccc(Cl)cc1)C(=O)OCC(=O)c1ccc[nH]1,-1%,-3%,-2%,1%,11%
CO/N=C\CC(=O)Nc1ccc(F)cc1,8%,1%,-4%,-13%,-2%
O=C(CN1C(=O)C2CC=CCC2C1=O)Nc1cc(C(F)(F)F)ccc1N1CCCC1 (stereo unspecified),2%,4%,/,/,-2%
COc1ccc(CN(C)C(=O)c2cccc(NC(=O)CC3SC(N4CCCCC4)=NC3=O)c2)c(OC)c1 (stereo unspecified),/,6.5µM*,/,/,?
OC[C@@H](O)[C@@H](O[C@H]1O[C@H](CO)[C@@H](O)[C@H](O)[C@H]1O)[C@H](O)[C@@H](O)CO,/,-24%,0%,-3%,11%
CC(C)C1C(c2ccccc2)NC(c2ccccc2)CC1(O)c1ccc(F)cc1 (stereo unspecified),?,?,?,?,16µM*
CCCCNC(=O)CNC(=S)N(Cc1ccccc1F)C1CCCCC1,-11%,?,-15%,13µM*,2%
O=C(Nc1ccc(C(=O)N2CCOCC2)cc1)c1cccc(Br)c1,23%,?,25%,26%,-3%
O=S(=O)(Nc1cccc2cccnc12)c1ccc(S(=O)(=O)N2CCCC2)cc1,-15%,2.9µM*,5µM*,2.5µM*,?
SMILES,ELG1 DNA repair,SW480 rerep,Gal4-VP16 FLuc,RORgamma inh,MCF10A rerep
Clc1ccccc1-c1ccc(/C=N/Nc2nncc(-c3ccccc3)n2)o1,3%,-2%,10µM*,1.4µM*,1%
c1ccc(Cc2nc3ccccc3n2Cc2ccccc2)cc1,-10%,6%,18µM*,?,?
CCCn1c(=O)c(C(=O)NNC(=O)c2ccccc2[N+](=O)[O-])c(O)c2ccccc21,-1%,/,?,?,/
Cc1ccc(S(=O)(=O)Nc2ccccc2/C=N/c2nc3ccccc3n2C(C)C)cc1,?,8%,?,-16%,21µM*
CN(C)c1ncc2nc(-c3cccs3)c(=O)n(C)c2n1,/,/,-2%,7%,/
C=CCn1c(SCC(=O)Nc2ccccc2C)nc2sc(C)c(C)c2c1=O,-12%,?,20µM*,35µM*,?
CC(C)(C)c1cc[n+](C2=C([O-])c3ccccc3C(=O)/C2=N\S(=O)(=O)c2ccccc2)cc1,15µM*,?,6.3µM*,5.6µM*,5%
C[C@@H]1O[C@H](O[C@@H]2C(O)[C@H](O)[C@@H](CO)O[C@H]2Oc2cc(O)c3c(=O)cc(-c4ccc(O)cc4)oc3c2)[C@H](O)[C@H](O)[C@H]1O (stereo partly specified),/,/,-10%,11%,/
NC(=S)N1CCCc2ccccc21,2%,-2%,?,6.3µM*,2%
CC(C)(C)c1ccc(C(=O)NC(=S)NCc2ccco2)cc1,0%,7%,7.9µM*,6.3µM*,?
CN(CC(=O)Nc1ccc(F)cc1)CC(=O)N1CCc2ccccc21,16%,?,/,/,6%
Cc1cccc(C)c1Nc1nnc(SCC(=O)c2ccc(Br)s2)s1,-13%,1%,0%,-17%,7%
CC(C)Cn1cnc2c(SCc3ccccc3)nc(N)nc21,/,-1%,/,/,13%
Cc1cccc(-c2nnc(SCC(=O)N3CCOCC3)o2)c1,?,-21%,-10%,-22%,-10%
COc1ccc(C(=O)N/N=C/c2ccc(OC)c(CSc3ccccn3)c2)cc1,?,-5%,?,?,14%
CC1CN(c2ccc([N+](=O)[O-])c(NCCOc3ccc(Cl)cc3)c2)CC(C)N1 (stereo unspecified),1%,-9%,18µM*,?,10%
CCN(c1ccccc1)S(=O)(=O)c1ccc(C(=O)Nc2ncccc2C)cc1,14%,-1%,/,/,-1%
CCC(=O)N(CCC(c1ccccc1)c1ccco1)Cc1cccs1 (stereo unspecified),-7%,11%,10%,12%,11µM*
COC(=O)CNC(=O)c1cc(-c2ccncc2)nc2c(C)c(Cl)ccc12,1%,-2%,0%,-1%,3%
CCN(CC(=O)Nc1sc2c(c1C#N)CCC(C)C2)Cc1nc2ccccc2c(=O)[nH]1 (stereo unspecified),13µM*,18%,?,2.5µM*,59%
COc1cccc(OC)c1C(=O)Nc1cccc(-n2cnnn2)c1,0%,-2%,7%,5%,0%
CCOc1cc(/C=C2\SC(=N)N(c3nonc3N)C2=O)ccc1OCCN1CCOCC1,3%,18%,?,3.2µM*,9%
COc1ccc2nc(Nc3nc(CSc4nnnn4-c4ccccc4)cc(=O)[nH]3)nc(C)c2c1,-17%,-3%,-4%,-3%,-1%
